The values that follow come from PubChem BioAssay (Tox21).

Several values for one entry are separate records, joined by “and”; a condition that tells them apart may be missing. Identical values can stand only once. Inconclusive results are not listed. Where a structure was tested more than once in an assay, its records may differ in their call. Activity calls are given as the source filed them. Unless noted, calls follow the shape of the dose curve; as a rule, active = well fitted curve in the direction sought with a large enough effect in the repeat runs; inconclusive = weak or mixed curves; inactive = no such curve, though single readings can be large; an effect the other way counts as inactive or inconclusive.

Assay [1] concerns the target Progesterone receptor (Homo sapiens) (UniProt P06401). The assay can be described thus: qHTS assay to identify small molecule agonists of the progesterone receptor (PR) signaling pathway (AID 1346784; calls by dose curve; also: nearly all actives have a fitted effect of over 30% in size). Put shortly:
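Compounds were tested for PR agonism in HEK 293T cells bearing a beta-lactamase gene under UAS control. Treatment lasted 16 hr at 37C; signal came from fluorescence of a FRET substrate.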

Assay [2] has the same target. The assay can be described thus: qHTS assay to identify small molecule antagonists of the progesterone receptor (PR) signaling pathway (AID 1346795; active = well fitted inhibition curve with a large enough effect in the signal ratio in the repeat runs, not every such curve was filed as active; the % refers to the signal ratio; also: potency is read from the fitted curve at half-maximal effect). An outline of the steps: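 In HEK293T cells bearing the PR-UAS-bla reporter, compound effects on promegestone-driven (1 nM) beta-lactamase expression are assessed after 16 hr using a fluorescent FRET substrate incubated 2 hr at room temperature.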
(In qHTS, concentration-response curves come from the screen itself.)

Assay [3] can be described thus: qHTS assay to identify small molecule antagonists of the progesterone receptor (PR) signaling pathway - cell viability counter screen (AID 1346798). Also: series mostly up to about 92 µM; nearly all actives have a fitted effect of over 50% in size. An outline of the steps: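 Following a 4 hr attachment, PR-UAS-bla HEK293T cells in charcoal-stripped FBS medium were exposed to compounds with R5020 for 16 hr; CellTiter-Glo was added and luminescence read after 30 min at room temperature.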

The nature of assay [4]: qHTS assay to identify small molecule agonists of the progesterone receptor (PR) signaling pathway - cell viability counter screen (AID 1346799; calls by dose curve; also: nearly all actives have a fitted effect of over 45% in size). An outline of the steps: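 Here, 3,000 PR-UAS-bla HEK293T cells per well were treated with compounds for 16 hr after a 6 hr preincubation at 37C and 5% CO2; cell viability is the CellTiter-Glo luminescence signal.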
Assay [5] in a line: qHTS assay to identify small molecule antagonists of the TGF-beta/Smad signaling pathway - cell viability counter screen (AID 1346824). Also: nearly all actives have a fitted effect of over 50% in size. An outline of the steps:
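Cytotoxicity counter-screen run in the same wells as the beta-lactamase Smad reporter read: CellTiter-Glo luminescence after 30 min at room temperature. HEK 293T SBE-bla cells had 5 hr compound exposure at 37 C with TGF-beta1 (0.25 ng/mL stock).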

Assay [6] is described as follows: qHTS assay to identify small molecule agonists of the TGF-beta/Smad signaling pathway - cell viability counter screen (AID 1346829). Also: top concentration of the series differs between compounds; nearly all actives have a fitted effect of over 45% in size. An outline of the steps: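 Cytotoxicity counter screen: CellTiter-Glo luminescence (30 min, room temperature) measured in the SBE-bla HEK 293T reporter wells after 5 hr compound treatment at 37 C and the 2 hr substrate step.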
Assay [7] is described as follows: qHTS assay to identify small molecule agonists of the TGF-beta/Smad signaling pathway (AID 1346859; active = well fitted activation curve with a large enough effect in the signal ratio in the repeat runs, not every such curve was filed as active; the % refers to the signal ratio; also: series mostly up to about 77 µM). Put shortly:
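Each well held 4,000 SBE-bla HEK 293T cells incubated overnight before compound addition; 5 hr later the cleavable FRET substrate went on for 2 hr at room temperature, and fluorescence was read at two emissions.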

Assay [8] can be described thus: Human pregnane X receptor (PXR) small molecule agonists, qHTS cell viability counter screen (AID 1346977). Also: nearly all actives have a fitted effect of over 50% in size. Also: potency is read from the fitted curve at half-maximal effect. An outline of the steps: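 Tox21 qHTS format; PXR-Luc HepG2, 2,000/well, charcoal-stripped FBS 5%. Cpd exposure 24hr. Read: CellTiter-Fluor fluorescence, multiplexed with luciferase.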
Assay [9] in a line: Caspase-3/7 induction in HepG2 cells by small molecules, qHTS assay (AID 1346978). Also: nearly all actives have a fitted effect of over 15% in size. An outline of the steps: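 Caspase-3/7 induction was measured by Caspase-Glo 3/7 luminescence (30 min, room temperature) after a 17 hr compound exposure of wild-type HepG2 cells seeded at 2,000 per well and pre-incubated 5 hr.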
Assay [10] can be described thus: Caspase-3/7 induction in CHO-K1 cells by small molecules, qHTS assay (AID 1346980). Also: nearly all actives have a fitted effect of over 15% in size. An outline of the steps: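 Luminescent Caspase-Glo 3/7 read (30min, room temperature) quantified apoptosis induction. Cells were wild-type CHO-K1, treated with compound for 17hr at 37 C and 5% CO2.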
Assay [11] is described as follows: Caspase-3/7 induction in HepG2 cells by small molecules, qHTS cell viability counter screen (AID 1346981). Also: series mostly up to about 92 µM; nearly all actives have a fitted effect of over 30% in size. Put shortly: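 HepG2, WT, 2,000 cells/well; 5 hr pre-incubation 37 C/5% CO2; compound pin-transferred from DMSO; 16 hr exposure; CellTiter-Fluor, 1 hr; fluorescence read.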
Assay [12] concerns the target Nuclear receptor subfamily 1 group I member 2 (Homo sapiens) (UniProt O75469). In words: Human pregnane X receptor (PXR) small molecule agonists, qHTS assay (AID 1346982). Also: nearly all actives have a fitted effect of over 35% in size. Also: potency is read from the fitted curve at half-maximal effect. Put shortly:
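Luciferase signal from ONE-Glo (30 min, room temperature) measured activation of hPXR-driven CYP3A4 reporter expression in PXR-Luc HepG2 cells treated with compounds for 24 hr at 37 C.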

Assay [13] concerns the target Cytochrome P450 2D6 (Homo sapiens) (UniProt P10635). The assay can be described thus: Cytochrome P450 Family 2 Subfamily D Member 6 (CYP2D6) small molecule antagonists: luciferase reporter qHTS assay (AID 1671196). Also: nearly all actives have a fitted effect of over 50% in size. Also: potency is read from the fitted curve at half-maximal effect. Put shortly:
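Read-out is luminescence from luciferin formed by CYP2D6 turnover of a proluciferin substrate, recorded as relative luminescence units. Reactions ran 1 h at room temperature after NADPH regeneration solution was added.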

For assay [14], the target named is Cytochrome P450 2C19 (Homo sapiens) (UniProt P33261). The assay can be described thus: Cytochrome P450 Family 2 Subfamily C Member 19 (CYP2C19) small molecule antagonists: luciferase reporter qHTS assay (AID 1671197). Also: nearly all actives have a fitted effect of over 65% in size. Also: potency is read from the fitted curve at half-maximal effect. An outline of the steps: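 Luminescent readout of CYP2C19 activity: luciferin product detected 20 min after adding detection reagent. Before that, compound and enzyme-substrate mix preincubated 10 min at room temperature; NADPH-regenerating system started a 1 h, 37C reaction. Ketoconazole as positive control.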
Chain of Cytochrome P450 2C19 (Homo sapiens) (P33261 whole entry, looked up): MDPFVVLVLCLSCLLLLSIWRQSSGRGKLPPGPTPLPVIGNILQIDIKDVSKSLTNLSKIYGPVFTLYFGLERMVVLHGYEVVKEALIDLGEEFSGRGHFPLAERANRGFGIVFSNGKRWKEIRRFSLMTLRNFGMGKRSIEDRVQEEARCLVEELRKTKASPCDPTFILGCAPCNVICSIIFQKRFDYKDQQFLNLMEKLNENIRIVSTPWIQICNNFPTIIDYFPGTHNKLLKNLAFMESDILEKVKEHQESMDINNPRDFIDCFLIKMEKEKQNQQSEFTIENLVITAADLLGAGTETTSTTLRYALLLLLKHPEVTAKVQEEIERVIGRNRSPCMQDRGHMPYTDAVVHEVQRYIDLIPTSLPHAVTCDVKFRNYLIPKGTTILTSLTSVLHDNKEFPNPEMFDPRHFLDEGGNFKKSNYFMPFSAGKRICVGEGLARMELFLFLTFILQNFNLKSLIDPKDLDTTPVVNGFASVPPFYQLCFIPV
Background: Reporter assays use an easily measured gene product as a stand-in for the process of interest.

For assay [15], the target named is Thyrotropin-releasing hormone receptor (Homo sapiens) (UniProt P34981). In words: qHTS assay to identify small molecule antagonists of the thyrotropin-releasing hormone receptor (TRHR) signaling pathway (AID 1346877; active = well fitted inhibition curve with a large enough effect in the repeat runs, not every such curve was filed as active; also: series mostly up to about 51 µM). An outline of the steps:
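Intracellular calcium fluorescence, read kinetically every second over 3 min, reports TRH-evoked signalling in HEK293 cells carrying TRHR. Test compounds were added 5 min ahead of a 1 nM TRH challenge.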

The target is the same in assay [16]. In words: qHTS assay to identify small molecule agonists of the thyrotropin-releasing hormone receptor (TRHR) signaling pathway (AID 1346891; calls by dose curve; also: series mostly up to about 58 µM). Put shortly:
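Screening of agonists relied on calcium signalling in HEK293 cells expressing human TRHR: dye loading 2 h at 37 °C preceded compound addition and a 3-min fluorescence time course.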

A short description of assay [17]: Caspase-3/7 induction in CHO-K1 cells by small molecules, qHTS cell viability counter screen (AID 1346979). Also: nearly all actives have a fitted effect of over 35% in size. Also: potency is read from the fitted curve at half-maximal effect. Put shortly: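 CellTiter-Fluor viability check, qHTS format: wild-type CHO-K1, 16hr compound treatment, 1hr reagent incubation, fluorescence read.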
The target of assay [18] is Nuclear receptor subfamily 1 group I member 2 (Rattus norvegicus) (UniProt Q9R1A7). In words: Rat pregnane X receptor (rPXR) activation by small molecules, qHTS assay (AID 1346983). Also: nearly all actives have a fitted effect of over 20% in size. The settings on record: rPXR luciferase reporter cells, One-Glo luminescence, 24 h; max activation: stronger effect = higher value. An outline of the steps: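 Luminescent readout (One-Glo luciferase, 30 min room temperature) followed 24 hr compound treatment at 37 C of rPXR cells plated 2,000 per well and preincubated 5hr; qHTS format with compounds delivered in DMSO.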
Chain of Nuclear receptor subfamily 1 group I member 2 (Rattus norvegicus) (Q9R1A7 whole entry, looked up): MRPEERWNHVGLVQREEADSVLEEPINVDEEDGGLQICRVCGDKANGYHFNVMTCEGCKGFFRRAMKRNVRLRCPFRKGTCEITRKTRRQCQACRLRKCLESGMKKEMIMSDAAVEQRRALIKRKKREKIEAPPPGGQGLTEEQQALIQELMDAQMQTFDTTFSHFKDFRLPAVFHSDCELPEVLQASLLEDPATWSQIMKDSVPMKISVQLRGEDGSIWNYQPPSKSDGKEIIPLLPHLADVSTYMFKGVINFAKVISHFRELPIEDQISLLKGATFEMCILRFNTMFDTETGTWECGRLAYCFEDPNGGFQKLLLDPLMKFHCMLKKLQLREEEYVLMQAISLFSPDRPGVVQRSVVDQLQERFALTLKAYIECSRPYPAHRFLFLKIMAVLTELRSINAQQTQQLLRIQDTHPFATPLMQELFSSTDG

Assay [19] has as its target Nuclear receptor subfamily 1 group I member 2 (Homo sapiens) (UniProt O75469). The assay can be described thus: CYP3A4 induction through human pregnane X receptor (PXR) by small molecules, qHTS assay (AID 1346984). Also: nearly all actives have a fitted effect of over 40% in size. An outline of the steps:
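Luminescence readout: luciferase signal after One-Glo (30 min, room temperature), following 3 h at 37C with 3uM final Luciferin-IPA P450 substrate. Cells were DPX-2 (HepG2, PXR/CYP3A4-luc co-transfected) dosed for 24 h.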

Assay [20] shares this target. The assay can be described thus: Human pregnane X receptor (PXR) activation by small molecules, qHTS assay (AID 1346985). Also: nearly all actives have a fitted effect of over 40% in size. An outline of the steps: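 DPX-2 cells (HepG2 co-transfected with a PXR response element and a CYP3A4-promoter luciferase construct) were seeded at 2,000 per well, rested 5 hr at 37C, then exposed to DMSO-dissolved compounds for 24 hr. Activation was read as luciferase luminescence.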
% is scaled to controls: 0 for no effect and ±100 for the full control effect.

Chain of Progesterone receptor (Homo sapiens) (P06401 whole entry, looked up): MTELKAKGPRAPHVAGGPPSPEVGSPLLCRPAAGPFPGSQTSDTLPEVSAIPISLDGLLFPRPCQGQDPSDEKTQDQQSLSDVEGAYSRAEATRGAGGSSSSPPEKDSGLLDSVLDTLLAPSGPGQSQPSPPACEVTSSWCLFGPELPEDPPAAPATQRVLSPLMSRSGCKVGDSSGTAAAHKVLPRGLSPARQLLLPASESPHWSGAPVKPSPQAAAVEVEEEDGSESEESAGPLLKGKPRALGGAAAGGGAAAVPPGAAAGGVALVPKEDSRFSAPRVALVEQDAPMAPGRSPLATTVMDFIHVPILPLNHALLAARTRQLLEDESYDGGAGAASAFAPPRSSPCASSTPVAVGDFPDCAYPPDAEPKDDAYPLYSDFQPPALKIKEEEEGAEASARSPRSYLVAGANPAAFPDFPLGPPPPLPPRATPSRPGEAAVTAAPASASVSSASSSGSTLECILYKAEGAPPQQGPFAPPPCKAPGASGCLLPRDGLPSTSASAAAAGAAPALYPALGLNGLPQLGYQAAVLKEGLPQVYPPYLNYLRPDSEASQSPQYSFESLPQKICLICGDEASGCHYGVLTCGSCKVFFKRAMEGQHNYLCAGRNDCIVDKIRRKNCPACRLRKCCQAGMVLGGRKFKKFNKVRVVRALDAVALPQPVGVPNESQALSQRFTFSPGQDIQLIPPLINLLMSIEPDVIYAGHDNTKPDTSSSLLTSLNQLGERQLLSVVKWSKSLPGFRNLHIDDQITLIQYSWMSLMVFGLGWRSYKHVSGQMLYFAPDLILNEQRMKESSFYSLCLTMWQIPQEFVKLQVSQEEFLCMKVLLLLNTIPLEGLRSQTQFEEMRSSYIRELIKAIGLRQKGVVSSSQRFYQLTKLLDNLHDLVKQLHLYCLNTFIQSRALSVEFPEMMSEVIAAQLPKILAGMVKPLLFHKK
Chain of Thyrotropin-releasing hormone receptor (Homo sapiens) (P34981 whole entry, looked up): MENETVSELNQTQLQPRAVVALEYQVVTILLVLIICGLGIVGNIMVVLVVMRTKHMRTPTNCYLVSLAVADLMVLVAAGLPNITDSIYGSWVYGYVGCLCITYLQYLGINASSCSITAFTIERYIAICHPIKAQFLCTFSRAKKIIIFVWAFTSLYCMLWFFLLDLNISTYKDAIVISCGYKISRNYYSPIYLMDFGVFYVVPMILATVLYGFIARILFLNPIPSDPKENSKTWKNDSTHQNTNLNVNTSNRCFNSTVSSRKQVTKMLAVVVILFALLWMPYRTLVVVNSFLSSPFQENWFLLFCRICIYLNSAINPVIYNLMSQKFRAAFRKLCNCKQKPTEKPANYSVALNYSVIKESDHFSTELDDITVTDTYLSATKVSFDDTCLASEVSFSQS
Chain of Nuclear receptor subfamily 1 group I member 2 (Homo sapiens) (O75469 whole entry, looked up): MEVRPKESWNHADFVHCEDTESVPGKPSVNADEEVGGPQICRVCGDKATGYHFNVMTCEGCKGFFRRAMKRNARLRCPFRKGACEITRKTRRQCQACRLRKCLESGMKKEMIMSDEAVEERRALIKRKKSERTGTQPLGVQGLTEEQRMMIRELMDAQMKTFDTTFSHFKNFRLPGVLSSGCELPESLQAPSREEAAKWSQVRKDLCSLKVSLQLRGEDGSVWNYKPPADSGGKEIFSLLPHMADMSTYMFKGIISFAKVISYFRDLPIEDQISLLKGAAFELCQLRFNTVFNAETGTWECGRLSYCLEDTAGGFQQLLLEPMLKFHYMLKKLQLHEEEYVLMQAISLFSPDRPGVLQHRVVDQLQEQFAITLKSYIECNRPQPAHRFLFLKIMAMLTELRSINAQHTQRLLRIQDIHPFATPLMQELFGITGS
Chain of Cytochrome P450 2D6 (Homo sapiens) (P10635 whole entry, looked up): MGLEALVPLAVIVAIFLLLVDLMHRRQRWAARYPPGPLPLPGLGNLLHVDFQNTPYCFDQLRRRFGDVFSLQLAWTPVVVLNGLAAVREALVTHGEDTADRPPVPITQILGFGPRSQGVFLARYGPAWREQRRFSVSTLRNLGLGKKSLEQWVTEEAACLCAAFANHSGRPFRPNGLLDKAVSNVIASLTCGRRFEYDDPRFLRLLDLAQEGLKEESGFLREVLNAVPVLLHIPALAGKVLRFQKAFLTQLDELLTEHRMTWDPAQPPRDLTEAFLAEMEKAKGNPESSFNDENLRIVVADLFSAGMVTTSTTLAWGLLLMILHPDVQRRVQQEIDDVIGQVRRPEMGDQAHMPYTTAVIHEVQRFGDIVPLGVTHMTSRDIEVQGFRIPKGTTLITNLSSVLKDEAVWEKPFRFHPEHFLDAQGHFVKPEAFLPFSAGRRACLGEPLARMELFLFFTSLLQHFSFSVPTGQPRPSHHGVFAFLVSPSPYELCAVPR

As to `CC1(C)S[C@@H]2[C@H](NC(=O)[C@H](N)c3ccccc3)C(=O)N2[C@H]1C(=O)O`, the Potency result in assay [1], in [2], in assay [3], in [4], in assay [5] and in assay [6] was “inactive” throughout. For the same compound, the Potency entry in assay [8], in assay [9], in assay [10], in assay [11], in assay [12] and in assay [14] was “inactive” throughout. Moreover, in [7], the call was inactive. The Potency in assay [13] was 44.5 µM (active) and inactive.

`Cc1cc(C)nc(NS(=O)(=O)c2ccc(N)cc2)n1`: the Potency entry in assay [1], in assay [2], in assay [3], in assay [4], in assay [5] and in assay [6] was “inactive” each time. The Potency result in assay [15], in [16], in assay [8], in assay [9], in assay [17] and in assay [10] was “inactive” in each case. In addition, the Potency entry in [11] and in assay [13] was “inactive” in each case. Further, the call in assay [7] was inactive. Moreover, the Potency in assay [14] is 80.6 µM (active) and inactive.

With `CC(C)C(=O)Nc1ccc([N+](=O)[O-])c(C(F)(F)F)c1`, the Potency entry in [1], in assay [3], in assay [4], in [5], in [6] and in assay [15] was “inactive” in each case. Also, the Potency entry in [16], in [9], in [10] and in [11] was “inactive” each time. Besides, the Potency in [2] is 25 µM (active); in [8] it was 50.1 µM (active) and inactive; in assay [17], 44.5 µM (active) and 54.5 µM (active) and 26.6 µM (active); in assay [12], 35.4 µM (active) and 34.4 µM (active) and 29.8 µM (active); in assay [13], 36.6 µM (active) and 63.3 µM (active); in assay [14], 18.3 µM (active) and 22.4 µM (active) and 7.76 µM (active). Besides, the result in [7] was inactive.

As for `Cc1ncc([N+](=O)[O-])n1CCO`, the Potency result in assay [1], in assay [2], in [3], in [4], in assay [5] and in assay [6] was “inactive” throughout. Besides, the Potency entry in assay [15], in assay [16], in [8], in assay [9], in assay [10] and in [11] was “inactive” each time. Further, the Potency result in [13] and in assay [14] was “inactive” in each case. Besides, in assay [7], the outcome was inactive.

In the case of `CCCCCCCC(=O)OCC(COC(=O)CCCCCCC)OC(=O)CCCCCCC`, the Potency result in [1], in assay [3], in [4], in [5], in assay [6] and in [15] was “inactive” in each case. Besides, the Potency result in assay [16], in assay [8], in assay [9], in assay [17], in [10] and in assay [11] was “inactive” each time. In addition, the Potency entry in assay [19], in [13] and in assay [14] was “inactive” in each case. In addition, the compound was called inactive in assay [7] and in assay [20]. In addition, the max activation in assay [18] was -1.45% (inactive).

As to `C[C@](N)(Cc1ccc(O)c(O)c1)C(=O)O`, the Potency entry in assay [1], in assay [3], in assay [4], in assay [5], in assay [6] and in assay [15] was “inactive” throughout. Further, the Potency entry in assay [16], in assay [8], in assay [9], in [17], in assay [10] and in assay [11] was “inactive” in each case. For the same compound, the Potency result in assay [19], in assay [13] and in assay [14] was “inactive” in each case. Besides, the result in [7] and in assay [20] was inactive. The max activation in assay [18] was -6.56% (inactive).
